Tau ThT inhib: qHTS for Inhibitors of Tau Fibril Formation, Thioflavin T Binding; 270,000 tested, 2.1% active; AID 1460, 2008; recombinant tau K18 P301L, heparin-induced fibrillization, ThT fluorescence; Potency, µM (titrated, usually from 57.4 µM), usual class: inhibitors; Microtubule-associated protein tau (Homo sapiens), P10636; also: nearly all actives have a fitted effect of over 55% in size
Target sequence (P10636 561-689 P618L limits assumed): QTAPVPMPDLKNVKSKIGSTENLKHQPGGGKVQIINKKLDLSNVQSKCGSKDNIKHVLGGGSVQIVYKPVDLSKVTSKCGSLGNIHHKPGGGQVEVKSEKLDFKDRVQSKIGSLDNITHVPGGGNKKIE
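Fibril formation assay: tau K18 P301L at 15 uM with trace Alexa 594 label, heparin inducer 20 uM, pH 7 sodium acetate buffer, 37 C for 6 hr; endpoint ThT signal.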
Tau fluor counter: Counterscreen qHTS for Inhibitors of Tau Fibril Formation, Fluorescence Polarization | tau K18 P301L (four-repeat tau fragment) Alexa594 fluorescence, heparin fibrillization | 280,000 tested, 0.93% active | Potency, µM (top dose mostly 57.7 µM); also: nearly all actives have a fitted effect of over 55% in size
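Human K18 P301L tau (15 uM unlabeled plus 0.24 uM Alexa 594-labeled, final) in 100 mM sodium acetate pH 7 was mixed with compound and 20 uM heparin and incubated 6 hr at 37 C.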
TexasRed fluor: Total Fluorescence Counterscreen for Inhibitors of the Interaction of Thyroid Hormone Receptor and Steroid Receptor Coregulator 2 | TRb/SRC2 Texas Red total fluorescence interference | Potency, µM (highest dose often 106 µM) | 280,000 tested, 0.29% active | AID 1479, 2009; active = well fitted curve in either direction with a large enough effect; inconclusive = small, poorly fitted or top-dose-only effect
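Human TRβ ligand-binding domain (0.6 uM) and Texas Red SRC2 peptide (20 nM) in Tris buffer with 1 uM T3 and 5% DMSO were incubated with pinned compound for 5 hr at ambient temperature. Total fluorescence was computed as S + 2P (555/632 nm).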
TRb-SRC2 inh: qHTS for Inhibitors of the Interaction of Thyroid Hormone Receptor and Steroid Receptor Coregulator 2; 280,000 tested, 0.065% active; TRbeta-SRC2 peptide binding, fluorescence polarization; receptor liganded with 1 µM T3; Potency, µM (titrated, usually from 106 µM), most hits filed as inhibitors; Thyroid hormone receptor beta (Homo sapiens), P10828; also: nearly all actives have a fitted effect of over 50% in size
Target sequence (P10828 whole entry, looked up): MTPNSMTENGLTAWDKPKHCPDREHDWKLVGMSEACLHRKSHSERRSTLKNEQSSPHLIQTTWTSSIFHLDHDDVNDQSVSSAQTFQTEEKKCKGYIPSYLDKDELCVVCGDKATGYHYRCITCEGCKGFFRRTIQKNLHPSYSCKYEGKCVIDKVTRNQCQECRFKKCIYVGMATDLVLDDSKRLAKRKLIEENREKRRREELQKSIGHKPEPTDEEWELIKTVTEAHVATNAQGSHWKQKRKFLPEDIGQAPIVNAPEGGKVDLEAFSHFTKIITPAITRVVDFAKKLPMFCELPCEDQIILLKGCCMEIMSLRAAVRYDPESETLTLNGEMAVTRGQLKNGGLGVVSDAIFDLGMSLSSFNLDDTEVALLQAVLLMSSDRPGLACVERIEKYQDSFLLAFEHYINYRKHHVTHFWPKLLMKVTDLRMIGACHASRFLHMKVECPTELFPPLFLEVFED
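Binding of a 20-amino-acid Texas Red SRC2 peptide (20 nM) to TRb ligand-binding domain (0.6 uM) with agonist T3 at 1 uM was followed by fluorescence polarization after a 5 hr room-temperature incubation.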
Tau fibril FP: qHTS for Inhibitors of Tau Fibril Formation, Fluorescence Polarization; Microtubule-associated protein tau (Homo sapiens), P10636; K18 P301L tau heparin fibrillization, Alexa594 FP, 6 h; Potency, µM (titrated, usually from 57.7 µM), hits mostly inhibitors; 280,000 tested, 0.39% active; also: nearly all actives have a fitted effect of over 55% in size
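Steps: dispense K18 P301L tau (15 uM plus 0.24 uM Alexa 594 tracer, final) in pH 7 sodium acetate; add compound; add heparin (20 uM final); incubate 6 hr, 37 C; add ThT (30 uM final); after 1 hr ambient, read FP.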
A number is an active result; – = inactive; ? = inconclusive; · = no result shown; [ ] = remark or other dose. In the library only some 3.1% were active in any assay of this set; here they are far more common. Unless noted, calls follow the shape of the dose curve; as a rule, active = well fitted curve in the direction sought with a large enough effect; inconclusive = small, poorly fitted or top-dose-only effect, or another doubt; inactive = no such curve, though single readings can be large; an effect the other way counts as inactive or inconclusive.

SMILES	Tau ThT inhib	Tau fluor counter	TexasRed fluor	TRb-SRC2 inh	Tau fibril FP
O=C(O)c1ccc(N/N=C/c2ccc3c(c2)OCO3)cc1	?	?	–	–	–
N=C1C=CC=C2C1=NC1(CCCCC1)N2O	25µM	–	–	–	?
CCOC(=O)c1ccc2c(c1)C1C=CCC1C(C(=O)O)N2 (stereo unspecified)	?	?	?	–	?
O=C(O)c1cc(-c2ccc(/C=N/Nc3ccc([N+](=O)[O-])cn3)o2)ccc1Cl	1.3µM	?	–	–	–
O=[N+]([O-])c1c(Nc2ccccn2)cc(Cl)c2nonc12	·	?	–	–	?
CN(C(=O)CSc1nncn2c1cc1occc12)c1ccccc1	–	–	–	–	–
Cc1cc(C)n(-c2ccc(C(=O)Nc3ccc(C)c(S(=O)(=O)N4CCOCC4)c3)cc2)n1	–	–	–	–	–
CCNC(=O)c1c(N)sc2c1CCCCC2	32µM	–	–	–	?
CCCCCCC1=Cc2cc(OC)c(OC)cc2C(C(C(C)=O)C(=O)OC)O1 (stereo unspecified)	–[11.5 µM]	–[11.6 µM]	–[11.2 µM]	–[11.2 µM]	–[11.6 µM]
O=C(N/N=C/c1ccc2c(c1)OCO2)c1ccccn1	–	–	–	–	–
CC(Sc1cccc[n+]1[O-])C(=O)Nc1cccc([N+](=O)[O-])c1 (stereo unspecified)	–	–	–	–	–
O=C(OCC(=O)c1ccc(Cl)s1)c1ccccn1	–	–	?	–	–
Cc1oc(-c2ccc(Cl)cc2)cc1C(=O)/C(C#N)=C/Nc1ccccc1	–	–	–	–	–
COc1ccc2c(c1)-c1nc(NC(=O)c3cccc(Br)c3)sc1CC2	?	?	–	–	?
Oc1ccc(-c2nc3ncccn3c2Nc2ccc3c(c2)OCCO3)cc1	?	25µM[quencher]	–	–	–
CCCCCCC(=O)Nc1nc(C)c(-c2csc(Nc3ccccc3OC)n2)s1	?	14.1µM[quencher]	–	–	–
Cc1[nH][nH]c(=O)c1C(c1ccc(-c2ccc(F)cc2)o1)c1c(C)[nH][nH]c1=O	7.9µM	–	–	?	?
CCN(CCCNC(=O)c1cc2cc3cc(OC)ccc3nc2s1)c1cccc(C)c1	?	3.98µM[quencher]	–	–	–
Cc1c(C#N)c(O)n(CCO)c(=O)c1N=Nc1ccccc1	13µM	–	–	–	–
Cc1nc2ccn(Cc3cccnc3)c(=O)c2cc1C(=O)NCc1ccccc1	–	–	–	–	–
COc1ccc(NC(=S)NC(NC(=O)c2ccccc2Cl)C(Cl)(Cl)Cl)c([N+](=O)[O-])c1 (stereo unspecified)	?	?	–	–	–
Cc1ccc2[nH]c3c(N4CCOCC4)ncnc3c2c1	–	–	–	–	–
Cc1cc(O)c(NC(=S)NC(=O)c2ccc(-c3ccc(Cl)cc3)o2)cc1C	11µM	7.9µM[quencher]	–	–	?
Cc1ccccc1NC(=O)CSCn1nnc2c(=O)[nH]c(Cc3ccc(F)cc3)nc21	–	–	–	–	–
CNc1ccc(Br)cc(C(=O)/C=C/c2ccc(OC)cc2)c1=O	14µM	?	–	–	?
SMILES	Tau ThT inhib	Tau fluor counter	TexasRed fluor	TRb-SRC2 inh	Tau fibril FP
CCOc1ccc(NC(=O)Cn2c(=O)n(Cc3nc(-c4ccccc4)no3)c(=O)c3cc4c(cc32)OCO4)cc1	–	–	–	–	?
CCn1cc2nc(SCc3cccc(OC)c3)n(Cc3ccc(Cl)cc3)c(=O)c2n1	–	–	0.032µM[quencher]	–	–
CC(=O)/C(N=Nc1ccc2c(c1)OCCO2)=C(\C)O	10µM	–	–	–	–
COc1ccc(Nc2nc(-c3ccc(OC)cc3)cs2)cc1	?	?	–	–	–
O=C(/C=C/c1cn(CC(O)CN2CCOCC2)c2ccccc12)c1cccs1 (stereo unspecified)	14µM	?	–	–	–
Oc1cccc(/C=N/Nc2cccc3cccnc23)c1	14µM	16µM[quencher]	–	–	?
CCOC(=O)c1c(-c2ccc(C)cc2)csc1NC(=O)c1cc2ccccc2oc1=O	–	–	–	–	–
Clc1ccc(CCNC(c2nnc(-c3ccccc3)o2)c2ccccc2Cl)cc1 (stereo unspecified)	–	–	–	–	–
C=CCS/C(N)=N\N=C\c1cc(Br)cc([N+](=O)[O-])c1O	13µM	?	–	–	–
CCCCCCCCCCCCCCN(C)C	·	·	–	–	·
COc1ccc(NC(=O)c2ccc(-c3ccc([N+](=O)[O-])cc3)o2)cc1	1.26µM	?	31.6µM[quencher]	?	–
CCSCCc1nnc(NC(=O)Nc2cccc(C(F)(F)F)c2)s1	–	?	–	–	11µM
CC(C)C(=O)Nc1cccc(NC(=S)NC(=O)c2ccc([N+](=O)[O-])cc2)c1	?	–	–	–	–
CC(COCC(C)OC(=O)c1ccccc1)OC(=O)c1ccccc1 (stereo unspecified)	·	·	–	–	·
Clc1ccc(/C=N/c2c(-c3ccc(Cl)cc3)nc3n2CCS3)cc1	?	?	–	–	–
COC(=O)c1[nH]c(C)c(/C(O)=C2\C(=O)C(=O)N(CCN3CCOCC3)C2c2ccco2)c1C (stereo unspecified)	–	–	–	–	–
N#CC(C#N)=C1C=CC=CN1/C(=C\c1ccco1)C(=O)c1ccc(Cl)cc1	22µM	?	–	–	28µM
CN(/C=C/C(=C\C=[N+](C)c1ccccc1)OCCCS(=O)(=O)[O-])c1ccccc1	?	–	–	–	–
c1csc(-c2nc3c4ccccc4c4ccccc4c3[nH]2)c1	?	13µM[quencher]	–	–	?
O=C(CSc1ccc(-c2ccco2)nn1)c1ccccc1	?	–	–	–	–
CSc1cccc(Nc2cc(C(=O)NCCCN(C)c3ccccc3)c3ccccc3n2)c1	–	2.82µM[quencher]	–	–	–
CC(=O)C1=C(c2cccc([N+](=O)[O-])c2)N(C(C)=O)n2c(C)nnc2S1	3.5µM	–	–	–	?
COC(=O)c1ccc([C@H]2Nc3ccc(S(=O)(=O)Nc4ccc(C)cc4)cc3[C@H]3C=CC[C@H]32)cc1	?	?	–	–	–
COc1cccc(CNC(=O)CCn2cnc3ccccc3c2=O)c1	–	–	–	–	–
CC(C)Nc1ccc(-c2nc(-c3ccncc3)no2)cc1[N+](=O)[O-]	–	–	–	–	–
COc1ccc(/C=C/C(=O)c2ccncc2)c2ccccc12	16µM	–	–	–	?
NC(=O)c1cccc(C[C@H](C(=O)O)N2C(=O)c3ccc(C(=O)O)cc3C2=O)c1	·	·	–	–	·
CC(=O)Oc1ccc(-c2csc(Nc3ccc(S(N)(=O)=O)cc3)n2)cc1	–	–[2.34 µM]	–	–	–[2.34 µM]
C[C@H]1Cc2c(-c3ccccc3)nc3c(c2CO1)CN(C(=O)Nc1cccc(C#N)c1)CC3	–[11.5 µM]	–[11.6 µM]	–[11.2 µM]	–[11.2 µM]	–[11.6 µM]

Screening results as filed in PubChem BioAssay.
